ST2 IL33 inh: IL1RL1 inhibition; Q01638; inhibition, % for hits at 17 µM; AlphaLISA ST2-Fc/biotin-IL-33 interaction, 1 h; 78,000 tested, 2.3% active; in the data active = inhibition above about 30%
Target sequence (Q01638 whole entry, looked up): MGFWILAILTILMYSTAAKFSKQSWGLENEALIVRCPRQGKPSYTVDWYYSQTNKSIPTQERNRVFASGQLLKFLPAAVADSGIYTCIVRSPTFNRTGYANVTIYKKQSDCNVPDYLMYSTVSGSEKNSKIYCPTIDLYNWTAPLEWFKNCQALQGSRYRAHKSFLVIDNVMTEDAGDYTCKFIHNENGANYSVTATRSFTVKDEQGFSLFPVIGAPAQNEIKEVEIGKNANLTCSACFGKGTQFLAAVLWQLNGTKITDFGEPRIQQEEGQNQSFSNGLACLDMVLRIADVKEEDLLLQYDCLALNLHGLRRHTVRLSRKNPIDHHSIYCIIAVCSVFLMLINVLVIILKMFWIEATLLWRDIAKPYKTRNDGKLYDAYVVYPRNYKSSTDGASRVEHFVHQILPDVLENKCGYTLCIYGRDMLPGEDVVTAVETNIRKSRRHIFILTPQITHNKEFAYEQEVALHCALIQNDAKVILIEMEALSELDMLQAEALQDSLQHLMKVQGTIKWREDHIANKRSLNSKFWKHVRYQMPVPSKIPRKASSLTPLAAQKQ
An asterisk follows results filed as active. This is one part of a sample in which hits are shown more often than they occur.

How did Cc1cc(C(=O)NCc2ccc(F)cc2)ccc1[N+](=O)[O-] do in these assays?
ST2 IL33 inh: 52%*

Results for CCc1ccc(NC(=O)Cn2c(=O)n(-c3ccc(F)cc3F)c(=O)c3sccc32)cc1 ?
ST2 IL33 inh: inactive

Results for O=C1CSC(c2ccccc2)N1c1ccc(Cl)cc1 (stereo not drawn) ?
ST2 IL33 inh: inactive

What do the screens show for `N=c1c2c(-c3ccccc3)c(-c3ccccc3)oc2ncn1CCCO`?
ST2 IL33 inh: inactive

What do the screens show for `CC(C)NC(=O)C(=O)Nc1ccc(Cl)cc1`?
ST2 IL33 inh: inactive

How did CC1(C)[C@@H]2CC[C@]1(CS(=O)(=O)Nc1ccc(F)cc1)C(=O)C2 do in these assays?
ST2 IL33 inh: inactive

How did COc1cccc(/C=c2\sc3nnc(-c4ccc(C)cc4)n3c2=O)c1 do in these assays?
ST2 IL33 inh: inactive

How did COc1cc(C=Nc2c(-c3ccco3)nc3ccc(Cl)cn23)ccc1O do in these assays?
ST2 IL33 inh: 43%*

Results for CC(=O)c1ccccc1-c1cccc(C(=O)NC(C)C)c1 ?
ST2 IL33 inh: inactive

Results for CNC(=O)c1ccc(CN2CCCC(Nc3ccc(F)cc3)C2)o1 (stereo not drawn) ?
ST2 IL33 inh: 36%*

How did CN(C)c1nc2c(c(=O)[nH]1)CCN(C(=O)CC1NC(=O)c3ccccc31)C2 (stereo not drawn) do in these assays?
ST2 IL33 inh: inactive

How did Cc1nn(C)c(C)c1CCC(=O)N(C)Cc1nc(-c2ccccc2)no1 do in these assays?
ST2 IL33 inh: inactive

What do the screens show for `CCc1ccc(OCC(=O)Nc2ccc(N3CCN(C(C)=O)CC3)cc2)cc1`?
ST2 IL33 inh: inactive

Results for CCc1ccc(NS(=O)(=O)c2ccc(OC)cc2)cc1 ?
ST2 IL33 inh: inactive

What do the screens show for `O=c1oc(-c2cc([N+](=O)[O-])ccc2Cl)nc2ccc(I)cc12`?
ST2 IL33 inh: inactive

What do the screens show for `CC(CCc1ccccc1)NC(=O)CSc1nc(-c2ccc3c(c2)OCO3)nc2cc(=O)[nH]n12` (stereo not drawn)?
ST2 IL33 inh: inactive

Results for COc1ccc(N2C(=O)c3ccc(Oc4cccc(N)c4)cc3C2=O)cc1 ?
ST2 IL33 inh: inactive

Results for COc1cc(NC(=O)C(C)(C)Oc2ccc(Cl)cc2)c(OC)cc1Cl ?
ST2 IL33 inh: inactive

Results for CCOc1ccc(-n2c(SCC(=O)c3ccccc3)nc3c(c2=O)SCC3)cc1 ?
ST2 IL33 inh: inactive

How did O=C1NC(=Nc2ccccc2)SC1Cc1ccccc1 (stereo not drawn) do in these assays?
ST2 IL33 inh: inactive

Results for COc1ccc(/C=C2/SC(N3CCN(C)CC3)=NC2=O)cc1OC ?
ST2 IL33 inh: inactive

How did CCN(CC)c1ccc(N=Cc2ccccc2O)cc1 do in these assays?
ST2 IL33 inh: 79%*

Results for O=C(CSc1nc2ccccc2s1)Nc1nc2ccc([N+](=O)[O-])cc2s1 ?
ST2 IL33 inh: inactive

What do the screens show for `COc1ccccc1N1CCN(C(=O)Nc2ccc([N+](=O)[O-])cc2)CC1`?
ST2 IL33 inh: inactive

What do the screens show for `COc1ccc(Oc2coc3cc(OCC(=O)OCC(C)C)ccc3c2=O)cc1`?
ST2 IL33 inh: inactive

Results for COc1cc(-c2nc3cnccn3c2Nc2ccc3c(c2)OCCO3)ccc1O ?
ST2 IL33 inh: inactive

Results for O=C(c1ccco1)N1CCN(C(=O)c2cccn3c(=O)c4c5c(sc4nc23)CCCC5)CC1 ?
ST2 IL33 inh: inactive

What do the screens show for `O=C1c2ccccc2NC2(C(=O)Nc3ccc(Br)cc32)N1c1ccccc1` (stereo not drawn)?
ST2 IL33 inh: inactive

What do the screens show for `CC1=C(C(=O)OC(C)C)C(c2ccc(Cl)cc2)C2=C(CC(C)(C)CC2=O)N1` (stereo not drawn)?
ST2 IL33 inh: inactive

What do the screens show for `c1ccc(CNc2nc(NC3CCCCC3)nc(N3CCOCC3)n2)cc1`?
ST2 IL33 inh: inactive

Results for OC(COc1ccc(C2C=CCC2)cc1)CN1CCCCC1 (stereo not drawn) ?
ST2 IL33 inh: 52%*

Results for Cc1nn(Cc2ccc(F)cc2)c(C)c1NC(=O)c1noc2c1CC(C(C)(C)C)CC2 (stereo not drawn) ?
ST2 IL33 inh: inactive

How did CC1=C(C(=O)OC(C)(C)C)C(c2ccc(F)cc2)C(C#N)=C(N)O1 (stereo not drawn) do in these assays?
ST2 IL33 inh: inactive

Results for CN(Cc1cccnc1)C(Cc1ccccc1)C1CCN(C(=O)C23CC4CC(CC(C4)C2)C3)CC1 (stereo not drawn) ?
ST2 IL33 inh: 32%*

How did CN(CC(=O)NC1CCCCC1)S(=O)(=O)c1ccc2c(c1)CCC(=O)N2 do in these assays?
ST2 IL33 inh: inactive

Results for CC(Oc1ccccc1)C(=O)Nc1cccc(Cl)c1 (stereo not drawn) ?
ST2 IL33 inh: inactive

Results for Cc1[nH]cnc1CSCCNc1nc(-c2ccncc2)nc2c1CNC2 ?
ST2 IL33 inh: inactive

What do the screens show for `Cc1ccc(-c2ccnc(NCc3noc(CC(C)C)n3)n2)c(C)n1`?
ST2 IL33 inh: inactive

What do the screens show for `CCOC(=O)c1sc(-c2ccccc2)c(C#N)c1C`?
ST2 IL33 inh: inactive

Results for Cc1cccc2nc3c(nc12)C(=O)c1ccccc1C3=O ?
ST2 IL33 inh: 32%*

How did CCOc1cc(-c2ccc(O)cc2)cc(=O)c2c(C)oc(C)c12 do in these assays?
ST2 IL33 inh: inactive

Screens: PubChem, Paczesny and Yang Labs, IUPUI and University of Michigan
